Compounds with a hit are over-represented: about 7.9% of the library has one in this group of screens.
LASV entry inh = qHTS for Inhibitors of binding or entry into cells for Lassa Virus; Lassa virus pseudotype entry inhibition, cell reporter; Potency, µM (series often up to 37.9 µM), actives largely listed as inhibitors; 300,000 compounds, 1.2% hits; calls by dose curve; tested in HEK293 cells; note: nearly all actives have a fitted effect of over 50% in size
MARV entry inh = qHTS for inhibitors of binding or entry into cells for Marburg Virus; Marburg virus pseudotyped entry inhibition, cell reporter; Potency, µM (series often up to 37.8 µM), hits mostly inhibitors; 300,000 compounds, 1.8% hits; AID 540276, 2011; calls by dose curve; tested in HEK293 cells
FMDV antiviral = High Throughput Screening for Foot and Mouth Disease Virus Antivirals. FMDV antiviral cell-based qHTS. Potency, µM (top dose mostly 57.9 µM), usual class: inhibitors. 410,000 compounds, 1.2% hits. AID 1159524, 2015; calls by dose curve; tested in HEK293T cells; note: read-out not given here; nearly all actives have a fitted effect of over 45% in size
HCV inhibitor = qHTS Assay for Inhibitors of Hepatitis C Virus (HCV) | Huh7.5.1 HCVcc-Cre infection, luciferase reporter, 44 h | Potency, µM (doses to about 41.8 µM), actives largely listed as inhibitors | 340,000 compounds, 3.4% hits | AID 651820, 2012; active = well fitted inhibition curve with a large enough effect; inconclusive = small, poorly fitted or top-dose-only effect, or another doubt; inactive = no such curve, though single readings can be large or run the other way
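Whole-lifecycle infectious HCVcc-Cre system; cells 1,000/well, compound then virus (~0.5 moi) added 4 h after plating, 44 h culture. Luciferase read 15 sec following 15 min substrate incubation, room temp.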
HCMV antiviral = qHTS Assay for inhibitors of the human cytomegalovirus (HCMV); HFF cells, HCMV-luciferase reporter, 72 h; active compounds read low; activity change, negative = inhibition, % at 57.5 µM; 410,000 compounds, 4.5% hits; AID 1259415, 2018; in the data active = activity change below about -60%; inconclusive = no clear call, values can overlap the other calls; inactive = above about -39%
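HFF cells seeded 16 h at 37C, treated with compounds, infected with luciferase-reporter HCMV at MOI 1 PFU/cell; luciferase read at 72 h post infection, normalized to buffer-only and Salinomycin controls.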
Each line names hits and unclear results; the compound was inactive in the other large screens.

Cc1ccnc(Sc2ccc([N+](=O)[O-])cn2)n1	HCMV antiviral -96 (no result: LASV entry inh, MARV entry inh)
OCC(Cc1ccccc1)Nc1c2ccccc2nc2ccccc12 (stereo not given)	MARV entry inh inconclusive, FMDV antiviral inconclusive, HCMV antiviral -62.5
O=C(O)CN1C(=O)/C(=C\c2ccccc2OCc2ccc(Cl)cc2Cl)SC1=S	FMDV antiviral 25.1µM
O=C(CCN1C(=O)/C(=C/c2ccccc2Cl)SC1=S)N1CCOCC1	LASV entry inh inconclusive, MARV entry inh inconclusive, HCV inhibitor 5.62µM
CC1CC(C)CN(C(=O)c2cccc(S(=O)(=O)N(C)c3ccccc3)c2)C1 (stereo not given)	LASV entry inh inconclusive, MARV entry inh inconclusive, HCV inhibitor 32µM, HCMV antiviral inconclusive
COc1cccc(NS(=O)(=O)c2ccc3[nH]cc(C(=O)NC4CCCCC4)c(=O)c3c2)c1	MARV entry inh inconclusive, HCMV antiviral inconclusive (no result: HCV inhibitor)
CC(C)Oc1cccc(C(=O)C2CCCN(C(=O)c3ccccn3)C2)c1 (stereo not given)	none (no result: LASV entry inh, MARV entry inh)
CC(C)C[C@H]1CN([C@@H](Cc2ccc(O)cc2)CN2CCC[C@@H]2CN2C(=S)NC[C@@H]2Cc2ccccc2)C(=S)N1CC1CCCCCC1	none (no result: LASV entry inh, MARV entry inh, HCV inhibitor)
COc1ccc(CN=C2NN=C(c3ccc(Cl)cc3)CS2)cc1	none
Cc1ccc(C)c(N2CCN(C(=O)C(CC(C)C)NS(=O)(=O)c3ccc4nc(C)sc4c3)CC2)c1 (stereo not given)	LASV entry inh inconclusive, MARV entry inh inconclusive (no result: HCV inhibitor)
CCCCNS(=O)(=O)c1ccc2nc(SCC(=O)c3ccccc3OC)[nH]c2c1	MARV entry inh inconclusive, HCV inhibitor inconclusive, HCMV antiviral -79
CC(C)C[C@H]1CNC(=S)N1CC1CCCN1C[C@H](Cc1ccccc1)N1C[C@H](Cc2ccc(O)cc2)N(CC2CCCCCC2)C1=S (stereo not given in full)	FMDV antiviral inconclusive, HCV inhibitor 6.3µM, HCMV antiviral -101 (no result: LASV entry inh, MARV entry inh)
CCc1cccc(C)c1NC(=O)Cn1cc2c(n1)CCCC2	none (no result: HCV inhibitor)
COc1ccc2c(c1)c(/C=N/Nc1nc3ccccc3[nH]1)c(C)n2C	LASV entry inh inconclusive, MARV entry inh inconclusive, FMDV antiviral inconclusive, HCV inhibitor inconclusive, HCMV antiviral -100.6
Cc1ccc(NS(=O)(=O)c2cc3[nH]c(=O)c(=O)[nH]c3cc2C)cc1N(C)C	none (no result: MARV entry inh, HCV inhibitor)
C/C(=N\NC(=O)c1nnn(-c2nonc2N)c1-c1ccccc1)c1ccccc1O	LASV entry inh inconclusive, MARV entry inh inconclusive, HCV inhibitor 6.31µM, HCMV antiviral -89.2
ClC1CCCC(Cl)C1Cn1nnc(N2CCCC2)n1 (stereo not given)	none (no result: LASV entry inh, FMDV antiviral, HCV inhibitor, HCMV antiviral)
NC(=O)c1ccnc2c(O)cccc12	none (no result: LASV entry inh, MARV entry inh, HCV inhibitor)
Cc1ccccc1C(=O)N1CCC(N2CCN(Cc3ccc(F)cc3)C(=O)C2=O)CC1	LASV entry inh inconclusive (no result: MARV entry inh, HCV inhibitor)
Cc1oc(-c2ccccc2)nc1Cn1cccc1C1=NC(c2ccccc2)CO1 (stereo not given)	LASV entry inh inconclusive, MARV entry inh 20µM, FMDV antiviral inconclusive, HCV inhibitor inconclusive
CCc1ccc2oc(C(=O)NCc3ccccc3)cc(=O)c2c1	MARV entry inh inconclusive (no result: HCV inhibitor)
CC(C)N1C(=O)c2ccccc2N(Cc2ccccc2)S1(=O)=O	HCMV antiviral -61.6 (no result: LASV entry inh, MARV entry inh)
N=c1c2c(n(Cc3ccc(Cl)cc3)c3c1CCC3)CCC2	LASV entry inh inconclusive, MARV entry inh inconclusive, FMDV antiviral inconclusive, HCV inhibitor inconclusive, HCMV antiviral -102.1
Cc1ccc(C)c(NC(=S)NC(NC(=O)OCc2ccccc2)C(Cl)(Cl)Cl)c1 (stereo not given)	MARV entry inh inconclusive, HCV inhibitor inconclusive
O=C(NC[C@@H]1CCCO1)c1cccc2c1C(=O)c1ccc(N3CCOCC3)cc1S2(=O)=O	none (no result: LASV entry inh, MARV entry inh)
CCCN(C(=O)c1cc2c(=O)n(CC)c3ccccc3c2s1)c1ccccc1F	none (no result: HCV inhibitor)
O=C(NC1CCCCC1)C(c1ccccc1)N(Cc1ccc2c(c1)OCO2)C(=O)c1cnsn1 (stereo not given)	LASV entry inh inconclusive, MARV entry inh 11µM
CC(=O)c1ccccc1NC(C(=O)NC1CCCCC1)c1ccccc1F (stereo not given)	none (no result: LASV entry inh, MARV entry inh, FMDV antiviral, HCV inhibitor)
CCCCOC(=O)c1ccc(OC(=O)c2sc3ncn(Cc4cccc(F)c4)c(=O)c3c2C)cc1	none (no result: MARV entry inh, HCV inhibitor)
Cc1nn(-c2ccccc2)c(N)c1Sc1ccc([N+](=O)[O-])cc1	FMDV antiviral 32µM
COc1ccc(-c2ccc(C(=O)NCc3ccncc3)c3occc23)c(C)c1	HCMV antiviral -91 (no result: LASV entry inh, MARV entry inh, HCV inhibitor)
CCCCC(=O)NC(c1ccc(OC)cc1)c1ccc2cccnc2c1O (stereo not given)	HCMV antiviral -98 (no result: LASV entry inh, MARV entry inh, HCV inhibitor)
Cc1ccc(C(=O)OCC(=O)N2CCc3ccccc32)cc1	LASV entry inh inconclusive
CCNc1nc(NC(C)(C)C)nc(N2CCCC2)n1	LASV entry inh inconclusive, MARV entry inh 3.2µM, HCV inhibitor inconclusive
CC[C@]12c3[nH]c4ccc(Cl)cc4c3CCN1C(=O)[C@@H](CC(=O)NC/C=C(\C)CCC=C(C)C)C[C@@H]2C(=O)N1CCN(C(=O)c2ccco2)CC1	FMDV antiviral inconclusive, HCV inhibitor 11µM, HCMV antiviral inconclusive (no result: LASV entry inh)
Cc1ccc(NS(=O)(=O)c2ccc(NC(=O)N3CCCC3)cc2)cc1C	none (no result: MARV entry inh, HCV inhibitor)
Cc1ccccc1C(=O)Nc1cccc(-c2ccc3nncn3n2)c1	LASV entry inh inconclusive, MARV entry inh inconclusive
Cc1[nH]c2ccccc2c1/C=N/Nc1nncn1N	MARV entry inh inconclusive, HCMV antiviral -64 (no result: LASV entry inh)
CCOc1nc(-c2ccncc2)nc2ccccc12	MARV entry inh inconclusive, HCV inhibitor inconclusive
COC(=O)c1cn(NC(=O)c2cc([N+](=O)[O-])ccc2F)c(=O)c2ccccc12	LASV entry inh inconclusive, MARV entry inh inconclusive, FMDV antiviral 32µM, HCV inhibitor inconclusive, HCMV antiviral -97
COc1ccc(-c2[nH]c(-c3ccccc3)nc2SCC(=O)Nc2ccc3c(c2)OCO3)cc1	LASV entry inh inconclusive, MARV entry inh inconclusive (no result: HCV inhibitor)
Cn1c(=O)[nH]c(=O)c2c1nc(N1CCCCC1)n2CCCSc1nc2ccccc2s1	LASV entry inh inconclusive, MARV entry inh inconclusive, FMDV antiviral inconclusive, HCV inhibitor 10µM
